Here are results for seven molecules from PubChem BioAssay.

Calls of active or inactive are those of the source. Unless noted, no rule for the calls is given here.

Assay [1] deals with XIP peptide (Xip251-270) binding. Description: small-molecule binders of XIP peptide, primary screen, biochemical, small-molecule microarray, fluorescence 635/667 nm, 0.1 µg/mL protein (AID 1182). The conditions noted are these: fluorescent protein binding, 635 nm, higher = more signal, called active from +8 up or from −8 down.
The subject of a further assay is XIP peptide (Xip251-270). Nature of the assay: small-molecule binders of XIP peptide, primary screen, biochemical, small-molecule microarray, fluorescence 635/667 nm, 0.5 µg/mL protein (AID 1183). The conditions noted are these: small-molecule microarray binding, fluorescence 635 nm; higher = more signal.
Assay [2] is described as follows: Plasmodium falciparum growth inhibition, primary screen, strain 3D7, DAPI fluorescence, 100 nL (AID 1184).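 Also: parasites grown inside human red blood cells in medium with human serum.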 The conditions noted are these: P. falciparum 3D7 growth, 3 d, higher = more signal.
Assay [3] deals with Homeobox protein Hox-A13 (Mus musculus) (UniProt Q62424). Description: inhibitors of HoxA13-DNA binding, primary screen, biochemical, fluorescence polarization, labeled oligonucleotide (AID 1185). The conditions noted are these: 15 min, higher = more signal, called active from +8 up or from −8 down. (In fluorescence polarisation assays a small probe gives low polarisation when free and higher when bound to something large.)
Chain of Homeobox protein Hox-A13 (Mus musculus) (Q62424 whole entry, looked up): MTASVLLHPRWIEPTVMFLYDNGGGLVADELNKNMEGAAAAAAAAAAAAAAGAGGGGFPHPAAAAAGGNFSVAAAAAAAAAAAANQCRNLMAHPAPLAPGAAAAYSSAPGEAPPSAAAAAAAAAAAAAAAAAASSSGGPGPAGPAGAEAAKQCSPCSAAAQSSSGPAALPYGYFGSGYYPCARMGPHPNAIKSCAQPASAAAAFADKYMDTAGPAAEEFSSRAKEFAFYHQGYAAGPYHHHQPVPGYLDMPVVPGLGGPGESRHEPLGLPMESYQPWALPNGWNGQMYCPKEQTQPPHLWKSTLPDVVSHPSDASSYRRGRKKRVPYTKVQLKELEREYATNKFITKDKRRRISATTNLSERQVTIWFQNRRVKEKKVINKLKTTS

A short description of assay [4]: inhibitors of hydroxyurea-induced Chk1 phosphorylation, primary screen, imaging, HeLa, phospho-Chk1 antibody, percent positive cells (AID 1186). The conditions noted are these: hydroxyurea-induced phospho-Chk1 immunofluorescence imaging, higher = more signal.
Assay [5] in a line: inhibitors of hydroxyurea-induced Chk1 phosphorylation, primary screen, imaging, HeLa, phospho-Chk1 nuclear intensity (AID 1187). The settings on record: hydroxyurea-induced phospho-Chk1 immunofluorescence imaging, higher = more signal.

For the molecule `CC[C@@H]1C=C(C(=O)O)[C@H](c2cccc(Cl)c2)N1S(=O)(=O)c1ccc(C)cc1`, the results for the composite z-score (in assay [1]; with XIP peptide (Xip251-270)) were 0.415 (inactive) and 0.141, respectively. In addition, the z-score in assay [2] is 1.85; in assay [3], -3.71 (inactive); in assay [4] it was 0.198 (inactive); in assay [5], -0.141 (inactive).

For `CC(C)[Si]1(C(C)C)OCc2cc(-c3ccc(-c4ccc(Cl)c(Cl)c4)o3)nc(-c3ccc(Oc4ccccc4)cc3)c21`, the composite z-score in assay [1] was 0.146 (inactive); in the assay with XIP peptide (Xip251-270) it was 0.548. Also, the z-score in assay [2] was -0.497; in assay [3], -1.74 (inactive); in assay [4] it was 0.0415 (inactive); in assay [5], -0.0792 (inactive).

Turning to `COc1ccc([Si](C)(C)[C@H]2[C@H](CC(=O)N3CCC[C@H]3CO)O[C@@]3(C(=O)N(C)c4ccccc43)[C@@H]2C)cc1`, the composite z-score in assay [1] was -0.216 (inactive); in the assay on XIP peptide (Xip251-270), 0.924. In addition, the z-score is 1.07 in assay [2], -3.41 (inactive) in assay [3], -0.529 (inactive) in assay [4] and -0.766 (inactive) in assay [5].

Turning to `O=C1C[C@@](C(=O)NCC(F)(F)F)(c2ccc([N+](=O)[O-])cc2)[C@@H](c2ccc(CO)cc2I)N1CC12CC3CC(CC(C3)C1)C2`, the composite z-score in assay [1] was 2.08 (inactive); in the assay with XIP peptide (Xip251-270) it was 0.797. For the same molecule, the z-score is -1.23 in assay [2], -2.47 (inactive) in assay [3], -0.353 (inactive) in assay [4] and -0.245 (inactive) in assay [5].

As to `COc1ccc(CCNC(=O)[C@@]2(C)c3ccccc3C(=O)N(Cc3ccc(OC(F)(F)F)cc3)[C@H]2c2ccc(CO)cc2)cc1`, the results for the composite z-score (in assay [1]; in the assay on XIP peptide (Xip251-270)) were 1.06 (inactive) and 0.666, respectively. The z-score in assay [2] was -1.21; in assay [3], -4.22 (inactive); in assay [4], -0.141 (inactive); in assay [5] it was -0.102 (inactive).

Consider `COC(=O)C[C@H]1O[C@]2(C(=O)N(C)c3ccccc32)[C@@H](C)[C@@H]1[Si](C)(C)c1ccccc1`, for which the results for the composite z-score (in assay [1]; in the assay with XIP peptide (Xip251-270)) were -0.182 (inactive) and 0.428, respectively. For the same molecule, the z-score in assay [2] is -1.48; in assay [3], -7.09 (inactive); in assay [4] it was -0.0412 (inactive); in assay [5], 0.192 (inactive).

For `COC(=O)[C@]1(Cc2ccccc2N=[N+]=[N-])N=C(c2ccc(OCCCO)cc2)O[C@@H]1c1ccccc1CN=[N+]=[N-]`, the composite z-score in assay [1] is 0.11 (inactive); in the assay with XIP peptide (Xip251-270), 0.729. The z-score in assay [2] was -1.96; in assay [3], -1.15 (inactive); in assay [4], -0.446 (inactive); in assay [5], -0.437 (inactive).
